Source: PubChem
Sampled rows, rich in hits. Any-hit rate of the full collection: about 3.3%.
Vaccinia mCherry: vaccinia inhibition (mCherry reporter). Potency, µM (titrated, usually from 36.5 µM), for the others: at the highest dose activity change, negative = inhibition, most hits filed as inhibitors. 310,000 compounds, 0.63% hits. Vaccinia virus mCherry reporter infection, fluorescence; calls by dose curve; tested in A549 cells; also: nearly all actives have a fitted effect of over 35% in size
VACV Venus inh: inhibitors of vaccinia virus (Venus reporter); Vaccinia virus Venus reporter expression, fluorescence; Potency, µM (series often up to 36.5 µM), inactives show at the highest dose activity change, negative = inhibition, most hits filed as inhibitors; 330,000 compounds, 0.46% hits; AID 720580; calls by dose curve; tested in A549 cells; also: nearly all actives have a fitted effect of over 30% in size
HCV inh: blocks hepatitis C virus; Huh7.5.1 HCVcc-Cre infection, luciferase reporter, 44 h; Potency, µM (highest dose often 41.8 µM), for inactives: at the top dose activity change, negative = inhibition, actives largely listed as inhibitors; 340,000 compounds, 3.4% hits; AID 651820; active = well fitted inhibition curve with a large enough effect; inconclusive = small, poorly fitted or top-dose-only effect, or another doubt; inactive = no such curve, though single readings can be large or run the other way
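HCVcc-Cre virus at an moi near 0.5 was added right after compound to cells cultured 4 h from seeding (1,000 cells/well). Luciferase activity was determined 44 h later, 15 min after substrate addition at RT.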
An asterisk follows results filed as active; i = inactive; ? = inconclusive; nt = not tested or not shown; [ ] = another dose, or the depositor's remark. % is scaled to controls: 0 for no effect and ±100 for the full control effect; potency is read from the fitted curve at half-maximal effect.

SMILES	Vaccinia mCherry	VACV Venus inh	HCV inh
O=C(Nc1ccccc1O)C(c1ccccc1)c1ccccc1	-6.7%	-6.2%	12.6µM*
O=C(CNC(=O)c1ccc2c(c1)OCO2)N/N=C/c1cc(Br)ccc1O	1.58µM*	?	?
CCOc1ccc(S(=O)(=O)N2CCN(C(=O)c3ccc(-n4cncn4)c([N+](=O)[O-])c3)CC2)cc1	-13.0%	-24.5%	11.2µM*
O=C(Nc1ccc(Br)cc1)Nc1nc2c(s1)CCCCCC2	-14.0%	-6.4%	nt
CCn1nc(C)cc1-c1nnc(SCC(=O)Nc2ccccc2)n1CCCOC	i	2.7%	-12.7%
Cc1cccc(-n2ncc3c2CCCC3NC(=O)c2ccncc2)c1C (stereo not given)	-11.6%	-28.4%	nt
CN(C)CCNS(=O)(=O)c1ccc(N2CCN(c3ccc(F)cc3)CC2)c([N+](=O)[O-])c1	-27.2%	?	10µM*
COc1ccc(CNC(=O)COc2cc3c(c4oc(=O)cc(C)c24)CCC(C)(C)O3)cc1OC	-8.4%	-9.3%	6.31µM*
O=C1c2[nH]nc(-c3ccccc3O)c2C(c2ccc(F)cc2)N1Cc1ccco1 (stereo not given)	nt	nt	-1.3%
COc1ccc(-c2nc3nc(C)cc(Nc4cccc(C(F)(F)F)c4)n3n2)cc1	-0.6%	-8.7%	nt
Cc1ccccc1NCC(=O)Nc1cc(S(=O)(=O)N2CCCCC2)ccc1C	nt	nt	-29.8%
c1ccc2oc(-c3csc(NCC4CCCO4)n3)cc2c1 (stereo not given)	i	-14.9%	25.1µM*
O=C(Cc1c[nH]c2ccccc12)N1CCC(n2c(C3CCCO3)nc3cc(C(F)(F)F)ccc32)CC1 (stereo not given)	-14.4%	-11.5%	nt
c1ccc(CN2CCC(Nc3ncnc4sccc34)CC2)cc1	-30.1%	-19.6%	-4.1%
COc1ccc(/C=C/c2ccnc3ccccc23)c(OC)c1	-28.6%	2.1%	nt
COc1ccc2nc(NC(=O)c3cc(S(=O)(=O)N4CCOCC4)ccc3C)sc2c1	nt	?	22.4µM*
Cc1ccc(S(=O)(=O)N2CCN(C(=O)C3CC3C)CC2)c(C)c1 (stereo not given)	-7.0%	-22.1%	14.2%
Cc1ccc(C)c(CN2C(=O)c3ccccc3S(=O)c3ccc(C(=O)N4CCN(c5ccccn5)CC4)cc32)c1 (stereo not given)	?	-3.6%	11.2µM*
COC(=O)N=Nc1c(O)[nH]c2ccc(Br)cc12	-27.8%	-10.2%	-43.6%
Cc1ccc(Cl)cc1NC(=O)N1CCC2(CC1)Oc1ccccc1C(=O)N2Cc1ccccc1F	i	-9.7%	nt
CCCCc1ncc(CN2CCC(CC3CCCCO3)(C(=O)OCC)CC2)[nH]1 (stereo not given)	i	-8.9%	7.3%
O=C(CC1C(=O)N(c2ccc(F)cc2)C(=O)N1Cc1ccc2c(c1)OCO2)Nc1ccc(F)cc1 (stereo not given)	0.5%	-3.8%	nt
O=C(OCC(=O)N1CCc2ccccc2C1)c1ccc(F)cc1Cl	i	-18.5%	-3.2%
Cc1ccc(NC(=O)c2ccc3c(c2)OCCO3)cc1S(=O)(=O)Nc1cccc(Cl)c1	-23.0%	?	10µM*
CCOc1ccc(C(=O)NCC(=O)NCC2CCCCC2)cc1OCC	-12.0%	-4.6%	-8.5%
SMILES	Vaccinia mCherry	VACV Venus inh	HCV inh
CCCn1c(SCC(=O)Nc2cc(Cl)ccc2OC)n[nH]c1=O	nt	-10.0%	10µM*
COc1cc(C(=O)Nc2ccc3[nH]c(=O)sc3c2)cc(OC)c1OC	20.9%	19.9%	nt
COc1ccc(-c2nc(S(=O)(=O)c3ccc(C)cc3)c(NCc3ccccc3)o2)cc1	-11.9%	3.0%	nt
CCOc1cc2sc(N3CCC(C(=O)Nc4ccccc4C(=O)OC)CC3)nc2cc1Br	-16.1%	-19.8%	nt
COc1ccc2c(c1)-c1c(sn(-c3ccc(OC)c(OC)c3)c1=S)C(C)(C)N2	-3.9%	-27.9%	2.51µM*
CCCCC[C@H]1CCCCC[C@@H](O)C[C@@H](O)[C@@H](O)/C=C/C(=O)O1	-13.6%	-9.8%	nt
CCc1cc(=O)oc2c3c(cc(OCC(=O)NCCCCCC(=O)O)c12)OC(C)(C)CC3	nt	nt	-5.2%
c1coc(C2Nc3ccccc3-c3nc4ccccc4n32)c1 (stereo not given)	?	?	12.6µM*
CNS(=O)(=O)c1cc(N(C)S(=O)(=O)c2ccc(C)cc2)c(C)cc1C	i	-7.0%	-2.0%
CN(CC(=O)Nc1ccc(OC(F)(F)F)cc1)C(=O)c1ccc(N2CCCC2=O)cc1	nt	nt	4.47µM*
CC[n+]1ccc(/C=C/c2ccc(N(C)C)cc2)c2ccccc21	i	i	4.47µM*
C=CCNC(=S)Nc1ccc(Cl)cc1	-7.5%	-10.3%	0.8%
Cc1cccc(-n2ncc3c2CCCC3NC(=O)CN2CCOC2=O)c1C (stereo not given)	nt	nt	13.3%
COc1ccc2cc3cc(C(=O)Nc4ccc5c(c4)OCCO5)oc3nc2c1	-14.5%	-29.0%	11.2µM*
CCN(Cc1nc2ccccc2c(=O)[nH]1)C(=O)COc1ccccc1Cc1ccccc1	-0.3%	-14.3%	?
Cc1ccccc1-c1nn(-c2ccc(F)cc2F)cc1CNCCCN(C)C	-10.0%	-20.8%	3.16µM*
CN(C)CCNC(=O)c1sc2nc(-c3ccccc3)cc(C(F)(F)F)c2c1N	?	?	10µM*
COc1ccc(NC(=O)COCc2cc(-c3cccs3)on2)cc1	-14.0%	-12.8%	nt
NS(=O)(=O)c1ccc(Nc2nc(-c3ccc(O)cc3)cs2)cc1	-22.9%	-10.5%	?
COc1ccc(CCNc2ncnc3c2c(-c2ccccc2)cn3-c2ccc(Cl)cc2)cc1OC	-16.5%	-7.4%	nt
O=C(NCc1ccco1)c1cc(S(=O)(=O)N2CCCC2)ccc1Cl	nt	nt	17.8%
COC(=O)c1c(OCc2ccccn2)cc(=O)n2c1CCN(Cc1ccc3c(c1)CCCN3C)CC2	-15.4%	-8.3%	nt
Cc1ccc(C(C)C)c(OCCNC(=S)Nc2cccc3ccccc23)c1	nt	nt	31.6µM*
COc1ccc2[nH]cc(CCNc3ccnc(-c4cccc(NS(C)(=O)=O)c4)n3)c2c1	12.6%	0.0%	nt
C[C@]12CC[C@H]3[C@@H](CC[C@]4(O)C[C@@H](O)CC[C@]34C=O)[C@@]1(O)CC[C@@H]2C1=CC(=O)OC1	1µM*	1µM*	0.562µM*
SMILES	Vaccinia mCherry	VACV Venus inh	HCV inh
CN(CCOc1ccc(-c2ccn(S(=O)(=O)c3c(Cl)cccc3Cl)n2)cc1)c1ccccn1	-16.3%	-13.2%	15.7%
O=C(c1ccc(O)c(Cl)c1)N1CCN(S(=O)(=O)c2ccccc2)CC1	-0.9%	-6.8%	20.5%
O=C(Nc1ccc([N+](=O)[O-])cc1Cl)c1cc(Cl)cc(Cl)c1O	8.91µM*	?	nt
Cc1ccccc1N(C(=O)c1snc(C(N)=O)c1N)C(C(=O)NC1CCCCC1)c1ccc(O)cc1 (stereo not given)	?	-10.7%	10µM*
Oc1cccc(NC(=S)N=Nc2c(O)[nH]c3ccccc23)c1	-4.9%	-18.2%	-1.4%
CCN(CC)C1CCN(C(=O)c2ccc(OC3CCN(CCc4ccccc4)CC3)cc2)C1 (stereo not given)	nt	nt	7.08µM*
